High-throughput results: PubChem, National Center for Advancing Translational Sciences (NCATS)
aSyn yeast inh: inhibitors of alpha-synuclein toxicity in yeast; Yeast expressing alpha-synuclein, growth rescue, BacTiter-Glo, 24 h; Potency, µM (titrated, usually from 46.1 µM), for inactives: top-dose growth rescue (activation), hits mostly activators; 0.14% of 370,000 active; AID 652106; also: % of control where 0% means no effect; nearly all actives have a fitted effect of over 65% in size
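Readout is rescue of growth in alpha-synuclein-expressing yeast, so inhibitors of toxicity appear as activators. Growth after 24 hr at 30 deg C in galactose medium is quantified by luminescence.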
Mito fusion act: inhibitors of mitochondrial division or activators of mitochondrial fusion. S. cerevisiae fusion-defective mutant growth rescue, CellTiterGlo 48 h. 0.23% of 320,000 active. Potency, µM (titrated, usually from 46.1 µM), for the others: at the highest dose growth rescue (activation), actives largely listed as activators. AID 485298; also: % of control where 0% means no effect; nearly all actives have a fitted effect of over 45% in size
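Luminescent cell viability in 1536-well qHTS format served as the measure of rescued growth in ts fusion-mutant S. cerevisiae cultured on non-fermentable YPEG for 48 hours at 37C.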
FUS suppressor: FUS proteinopathy suppression in yeast; S. cerevisiae FUS-expressing, growth rescue, OD600, 24 h; Potency, µM (series often up to 76.6 µM), most hits filed as activators; 0.24% of 390,000 active;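 also: plate controls were DMSO vehicle for no effect and reference control for full effect; nearly all actives have a fitted effect of over 55% in size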
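Restored growth of FUS-toxic S. cerevisiae, read as 600 nm absorbance after 24 h at 30C in galactose medium (starting OD 0.005). Controls CP55940 and DMSO.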
Abeta rescue: compounds reversing amyloid beta toxicity in yeast. 0.063% of 410,000 active. AID 1347071. Potency, µM (top dose mostly 46.1 µM), actives largely listed as activators. yeast expressing A-beta42, growth rescue, OD600, 48 h; response scale: 0% DMSO, 100% iron-clioquinol control; also: nearly all actives have a fitted effect of over 55% in size
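Yeast growth medium received pinned compounds, then yeast cells expressing toxic A-beta were added; plates incubated at 30 C for 48 hr. Growth read as absorbance at 600 nm, normalized to DMSO and equimolar FeCl3 plus clioquinol controls.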
TDP-43 yeast inh: inhibitors of TDP-43 toxicity in yeast; TDP-43 expressing yeast growth rescue, BacTiter-Glo, 24 h; Potency, µM (doses to about 46.1 µM), without a hit: at the top dose growth rescue (activation), most hits filed as activators; 1.8% of 410,000 active; AID 652104; also: % of control where 0% means no effect; nearly all actives have a fitted effect of over 50% in size
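Yeast cells expressing TDP-43 under galactose induction are exposed to compounds for 24 hr at 30 deg C. BacTiter-Glo luminescence measures growth, so protective compounds score as activators.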
* marks the source's active call; other numbers are inactive results; i = inactive; ? = inconclusive; nt = no result given; ! = a repeat was not active; [ ] = another dose, or the depositor's remark. In the library only some 2.2% were active in any assay of this set; here they are far more common. Calls follow the shape of the dose curve; as a rule, active = well fitted curve in the direction sought with a large enough effect; inconclusive = small, poorly fitted or top-dose-only effect, or another doubt; inactive = no such curve, though single readings can be large; an effect the other way counts as inactive or inconclusive. Potency is read from the fitted curve at half-maximal effect.

SMILES | aSyn yeast inh | Mito fusion act | FUS suppressor | Abeta rescue | TDP-43 yeast inh
CCCCNC(=S)N(C)/N=C/c1ccc(F)cc1 | -15% | -9% | nt | i | 11µM*
COc1ccc(OCc2nnc(SCC(=O)N3C(C)CCCC3C)o2)cc1 (stereo not given) | ? | 22% | i | i | 8%
COc1ccc(C=O)cc1COc1ccc2c(c1)OCO2 | 5% | 5% | i | i | 14µM*
CCCCN(CCCC)S(=O)(=O)c1ccc(C(=O)Nc2nnc(COC)o2)cc1 | ? | 0% | i | i | 13µM*
Cc1cccc(C)c1NC(=O)C1CCCN1S(=O)(=O)c1cccc2cccnc12 (stereo not given) | nt | nt | i | nt | nt
CC(=O)Nc1ccc(S(=O)(=O)N(Cc2ccccc2)Cc2ccccc2)cc1 | nt | nt | ? | i | 20µM*
N#Cc1cc(N)ccc1Sc1ccccc1 | 13% | 7% | i | i | 11µM*
Cc1ccsc1S(=O)(=O)n1c(CN2CCOCC2)nc2ccccc21 | nt | nt | i | nt | nt
CC(SC1=NS(=O)(=O)c2ccccc21)C(=O)O (stereo not given) | 0% | nt | nt | nt | nt
COc1ccc2[nH]c3c(c2c1)CCN[C@]31C(=O)N(C)c2ccc(Br)cc21 | nt | nt | i | nt | nt
O=c1onc2cnc3ccccc3n12 | -8% | 9.2µM* | nt | nt | nt
CC(=O)OC(C(=O)Nc1nccs1)c1ccccc1 (stereo not given) | 10% | 2% | i | i | -22%
Cc1cc(C)cc(-n2c(SCC(=O)N3CCCC3)nc3c([nH]c4ccccc43)c2=O)c1 | 2% | nt | i | i | 19%
CC(C)(C)c1ccc(C(=O)NC2CCN(Cc3ccccc3)CC2)cc1 | 7% | 35µM* | i | i | -3%
COc1cc(C)ccc1S(=O)(=O)n1nc(C)cc1C | 0% | -2% | i | i | -2%
COC(=O)c1cc(S(=O)(=O)N2CCN(c3cccc(C)c3)C(C)C2)c[nH]1 (stereo not given) | 7% | -8% | i | i | -2%
O=c1oc(CCO)cc2ccc(C#Cc3ccsc3)cc12 | -2% | 28% | i | i | 18µM*
CCOc1ccc(-n2c(SCC(=O)Nc3ccc(S(=O)(=O)Nc4cc(C)nc(C)n4)cc3)nnc2-c2ccco2)cc1 | nt | nt | i | nt | nt
Cc1nc(C/C(=N\Nc2ccccc2)c2ccc(O)cc2O)cs1 | 1% | -4% | i | i | 20µM*
COc1cc(/C=C/C(=O)OCC(=O)Nc2cc(S(=O)(=O)N3CCCCC3)ccc2C)ccc1O | -8% | 2% | 25µM* | i | 6%
COc1cc(/C=C/c2ccc3ccccc3n2)cc(OC)c1OC | -24% | nt | nt | nt | nt
CC1CCC(NC(=O)CN(C)S(=O)(=O)c2ccc3c(c2)CCC(=O)N3)CC1 (stereo not given) | -2% | -1% | i | i | -8%
Cc1ccc(Sc2ncccc2[N+](=O)[O-])cc1 | 15% | -3% | i | i | ?
CN1C(=O)c2cc(NC(=O)Cc3ccccc3)ccc2OC[C@H]2O[C@H](CC(=O)O)CC[C@H]21 | nt | nt | i | nt | nt
CC1=C(C(=O)Nc2cc(Cl)ccc2C)C2(CCCCC2)OC1=O | nt | nt | i | i | 35µM*
SMILES | aSyn yeast inh | Mito fusion act | FUS suppressor | Abeta rescue | TDP-43 yeast inh
O=C(c1noc2c1CCCCC2)N1CCN(c2cccc(Cl)c2)CC1 | nt | nt | i | i | 8.9µM*
CC1Cc2nc(SCC(=O)N3CCN(c4ccccc4)CC3)n(CCc3ccccc3)c(=O)c2S1 (stereo not given) | 2% | 18% | 14µM* | i | ?
Cc1ccc(C(=O)Nc2nc(-c3ccccn3)cs2)s1 | 3.5µM* | ? | i | ? | ?
CCC1CCC(NC(=O)Nc2cccc(OC)c2)CC1 (stereo not given) | -2% | 5% | i | i | -16%[0.397 µM]
COc1cccc(C2=C(C(C)=O)Sc3nncn3N2C(C)=O)c1 | nt | nt | i | i | 35µM*
Cc1[nH]n(-c2ccccc2)c(=O)c1/C=N/N1CCOCC1 | -8% | -1% | i | i | 6%
CC1CCN(C2CCN(S(=O)(=O)c3ccc(C(F)(F)F)cc3)CC2)CC1 | -3% | 11µM* | i | i | -12%
CCN(CC)C(=O)CN1C(=O)C2CCCCN2C(=O)c2ccccc21 (stereo not given) | nt | nt | i | nt | nt
COCCn1c(N)c(N(Cc2ccccc2)C(=O)c2ccc(-c3ccc(Cl)cc3)o2)c(=O)[nH]c1=O | -3% | -11% | i | i | -19%
CC(=O)n1cc([C@H]2C=C(C(=O)NCc3ccccc3)O[C@@H](OCc3ccc(CO)cc3)C2)c2ccccc21 | -9% | 0% | 25µM* | i | 1%
COc1ccc(OC)c(-c2csc(NC(=O)Cc3ccccc3F)n2)c1 | -5% | -36% | i | i | ?
O=C(NCc1nc2ccccc2[nH]1)C1=C[C@H](C2CCCCC2)C[C@H](OCCCCO)O1 | -6% | nt | i | i | 9%
N#CCC[C@H]1CC[C@]2(CCCN(Cc3ccc(Br)cc3)C2)O1 | nt | nt | i | nt | nt
COc1ccc(N2CCN(C(=O)c3nn(C)c4c3CSc3ccccc3-4)CC2)cc1 | nt | nt | i | i | 13µM*
O=C1Cc2cc([N+](=O)[O-])ccc2N1c1c(Cl)cccc1Cl | 3% | -8% | i | i | 20µM*
CC1=C(C(=O)OCc2ccccc2)C(c2ccccc2Cl)NC(=O)N1CCCCCC(=O)O (stereo not given) | -3% | 1% | i | i | 35µM*
CC(C)c1ccc(Nc2c(-c3ccccc3O)nc3cnccn23)cc1 | nt | nt | i | i | 25µM*
O=C(NC1(Cc2ccccc2)CCN(CCCc2ccccc2)C1=O)c1ccccc1 (stereo not given) | 10% | ? | i | i | -5%
Cc1ccc(-n2c(C)cc(C(=O)CSc3nnnn3C)c2C)cc1 | 0% | 28% | i | i | 32µM*
O=C(Nc1cccc(Oc2ccccc2)c1)C1Cc2c(-c3ccccc3)ccnc2O1 (stereo not given) | -7% | nt | i | i | -2%
O=C(NCCc1ccccn1)c1ccc2c(c1)ncn2C1CCCCC1 | nt | nt | i | nt | nt
CN(C)c1ccc(/C=C/c2cnnc3ccccc23)cc1 | -30% | nt | nt | nt | nt
C[C@@H]1CN([C@H](C)CO)C(=O)c2cc(NC(=O)Nc3ccc(C(F)(F)F)cc3)ccc2O[C@H]1CN(C)S(=O)(=O)c1cccs1 | 0% | nt | 10µM* | i | 15%
Cc1ccc(C2C=C(c3ccc4c(c3)OCO4)Nc3ncnn32)cc1 (stereo not given) | 10% | -24% | i | i | 13µM*
O=C(COC(=O)c1cccc(Oc2ccccc2)c1)NCc1ccco1 | 16% | 3% | i | ? | 16µM*
CC(=O)N1N=C(c2cccs2)CC1c1cccc([N+](=O)[O-])c1 (stereo not given) | 10% | -5% | i | i | ?
